# From PubChem BioAssay (NCATS)
# Activity calls are given as the source filed them. The call rests on the fitted dose curve; in most records, active means well fitted activation curve with a large enough effect; inconclusive means small, poorly fitted or top-dose-only effect; inactive means flat fitted curve, though single readings scatter.
# Assay: Confirmation and Secondary Assay for Modulators of Hemoglobin Beta Chain Splicing at IVS2 654 locus (AID 910);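 further: HeLa cells stably carrying EGFP split by mutant beta-globin IVS2-654 intron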
# Conditions: HeLa EGFP-654 splicing reporter, GFP fluorescence, 48 h; series mostly up to 46.1 µM
# Source text: NIH Chemical Genomics Center [NCGC] NIH Molecular Libraries Screening Centers Network [MLSCN] MLSCN Grant: 1 X01 MH080684-01 PI Name: Dr. Ryszard Kole NCGC Assay Overview: Modulation of Alternative Splicing as Therapy Abnormal splicing is associated with a number of diseases, including cancer and genetic diseases such as cystic fibrosis, muscular dystrophy and beta-thalassemia. Alteration of disease associated splicing patterns provides a promising target for treatment. […] Mutations in the second intron of the b-globin gene at positions 654 or 705 are clinically relevant and cause mis-splicing which results in an out of frame gene product. […] EGFP-654 HeLa Cells as screen system. HeLa cell lines were stably transfected with a construct in which the EGFP (enhanced green fluorescent protein) cDNA was interrupted by the second intron of the beta-globin gene (IVS2-654). The ISV2 intron contains mutations which cause mis-splicing of EGFP and premature termination of EGFP which results in a nonfluorescent protein product. […] Expression of the transgene was driven by the CMV promoter. We concluded that a low molecular weight compound, which restored correct splicing of intron 2 would also generate functional EGFP protein, resulting in a fluorescent signal. Thus, the HeLa cells that express the EGFP-654 construct can be used for high throughput screening of a chemical library.
# NCGC Assay Protocol Summary: Confirmatory Screening. Freshly thawed HeLa EGFP-654 cells were seeded in 5 ul of optimem media (Invitrogen) containing 2 % fetal calf serum (Hyclone) and 1x penicillin/streptomycin (Invitrogen) at a concentration of 500 cells per well in 1536-well plates. Cells were incubated overnight at 37C in 5% CO2. The next day, cells were treated with DMSO, 500 nM antisense ISV2 654 PNA control oligo, or library compound and allowed to grow at 37C in 5% CO2 for 2 days. The PNA oligo blocked the mutation site in the intron and allowed proper (wild type) splicing to occur, resulting in full length EGFP expression and also allowed for optimization of the assay parameters. Plates were read in the Acumen Explorer (TTP Labtech) using 488 nm laser excitation and 500-520 nm emission PMT filter in a 1 x 8 uM capture mode. Fluorescnet objects ranging in size from 5 to 250 uM were measured and the total peak GFP intensity for each well was used for data analysis. Keywords: Thalassemia, beta-thalassemia, beta-globin, EGFP, ISV2 654, ISV2 705, SSO, PNA, antisense, splicing, MLSMR, MLSCN, NIH Roadmap, qHTS, NCGC
row,SMILES,outcome
1,NC(N)=Nc1nc(CSCC/C(N)=N\S(N)(=O)=O)cs1,inactive
2,C=CC(C1=CC(=O)C(OC)=CC1=O)c1ccc(OC)cc1 (stereo not given),inactive
3,CC1CC[C@@]23CCC4(C)[C@@]5(C)CCC6C(C)(C)C(=O)CC[C@@]6(C)C5C=C[C@@]4(OC2=O)C3C1C (stereo not given in full),inactive
4,CC(=O)c1ccc[nH]1,inactive
5,COc1cc2c(cc1OC)C1C(=O)c3c(O)cc4c(c3OC1CO2)C=CC(C)(C)O4 (stereo not given),inactive
6,COc1ccc(-c2cc(=O)c3ccccc3o2)cc1OC,inactive
7,COc1ccc(-c2coc3c(OC)c(OC)cc(O)c3c2=O)cc1,inactive
8,Cc1nnc(SCC2=C(C(=O)O)N3C(=O)C(NC(=O)Cn4cnnn4)[C@@H]3SC2)s1 (stereo not given in full),inactive
9,CC1(C)C(=O)C=C[C@@]2(C)C1C=C[C@@]1(C)C2CC[C@@]2(C)C(c3ccoc3)OC(=O)C3OC312 (stereo not given in full),inactive
10,O=C1OC(C(O)CO)C(O)=C1O (stereo not given),inactive
11,CCOC(=O)C1=C[C@@]2(CC)CCCN3CCc4c(n1c1ccccc41)C32 (stereo not given in full),inactive
12,NCC1O[C@H](O[C@@H]2C(O)[C@H](O[C@H]3OC(CO)C(O)C(N)C3O)[C@@H](N)C[C@H]2N)[C@@H](N)CC1O (stereo not given in full),inactive
13,COc1ccc(C2COc3c(ccc(O)c3OC)C2)c(OC)c1O (stereo not given),inactive
14,NC(N)=N/N=C\c1c(Cl)cccc1Cl,inactive
15,Cn1c(=O)[nH]c(=O)c2[nH]cnc21,inactive
16,CC(=O)OC1CC2C(C)(C)C(=O)CC[C@]2(C)C2CC[C@]3(C)C(=CC(=O)OC3c3ccoc3)[C@]12C (stereo not given in full),inactive
17,NC(=O)c1cc[n+](CC2=C(C(=O)O)N3C(=O)C(NC(=O)C(c4ccccc4)S(=O)(=O)[O-])C3SC2)cc1 (stereo not given),inactive
18,CC1CC2C3CCC4=CC(=O)C=C[C@@]4(C)[C@]3(F)C(O)C[C@]2(C)[C@]1(O)C(=O)COP(=O)(O)O (stereo not given in full),inactive
19,COC(=O)C1OC(=O)C2OC23[C@]2(C)C(OC(C)=O)CC4C(C)(C)C(=O)CC[C@]4(C)C2CC[C@@]13C (stereo not given in full),inactive
20,COc1ccc(-c2cc(=O)c3ccccc3o2)cc1,inactive

row,SMILES,outcome
1,COc1c(-c2coc3cc4c(cc3c2=O)CC(OC(C)=O)C(C)(C)O4)ccc2c1C=CC(C)(C)O2 (stereo not given),inactive
2,Nc1ncnc2c1[nH]c(=O)n2C1CC(O)C(CO)O1 (stereo not given),inactive
3,CC(=O)OC1CC(OC(C)=O)[C@]2(C)C(CC(OC(C)=O)[C@@]3(C)C4=CC(=O)OC(c5ccoc5)[C@]4(C)CCC32)C1(C)C (stereo not given in full),inactive
4,Cc1cc(O)cc(=O)o1,inactive
5,O=C1C=CC2=C3c4cc(O)c(O)cc4C[C@]3(O)COC2=C1,inactive
6,CO[C@@]1(NC(=O)Cc2cccs2)C(=O)N2C(C(=O)O)=C(COC(N)=O)CSC21 (stereo not given in full),inactive
7,COc1ccc2c3c1OC1CC(O)C=C[C@@]31CCN(C)C2 (stereo not given in full),inactive
8,CC(=O)OC1CCC2(C)C3=C(CCC2C1(C)C)[C@@]1(C)CCC(C(C)CCC=C(C)C)[C@@]1(C)CC3 (stereo not given in full),inactive
9,COC1=CC(=O)C=C(OC)C1=O,inactive
10,COc1cc(O)c(C(=O)/C=C/c2ccc(O)c(OC)c2)c(OC)c1,inactive
11,CN1C[C@H](C(=O)N[C@@]2(C)O[C@@]3(O)C4CCCN4C(=O)C(Cc4ccccc4)N3C2=O)C[C@H]2c3cccc4[nH]cc(c34)C[C@H]21 (stereo not given in full),inactive
12,CC(=O)OC1CC[C@@]2(C)C3CC[C@@]4(C)C(CC5O[C@@]6(CCC(C)CO6)C(C)C54)C3CC[C@@H]2C1 (stereo not given in full),inactive
13,CC1(C)C(=O)C=C[C@]2(C)C1CC(=O)[C@]1(C)C2CC[C@@]2(C)C(c3ccoc3)OC(=O)C3O[C@@]321 (stereo not given in full),inactive
14,COC(=O)CC1C(C)(C)C(=O)C2CC3C4=CC(=O)OC(c5ccoc5)[C@]4(C)CCC3[C@@]1(C)C2=O (stereo not given in full),inactive
15,CCC1OC(=O)C(C)[C@@H](O[C@H]2C[C@@](C)(OC)C(O)C(C)O2)C(C)[C@@H](O[C@@H]2OC(C)CC(N(C)C)C2O)[C@@](C)(O)CC(C)C2NC(COCCOC)O[C@H](C2C)[C@@]1(C)O (stereo not given in full),inactive
16,COc1ccc(-c2coc3cc(OC)cc(OC)c3c2=O)cc1,inactive
17,CC(=O)N1CCN(c2ccc(OCC3CO[C@@](Cn4ccnc4)(c4ccc(Cl)cc4Cl)O3)cc2)CC1 (stereo not given in full),inactive
18,CC1/C=C/C=C/C=C/C=C/C=C/C=C/C=C/C(OC2OC(C)C(O)C(N)C2O)CC2O[C@@](O)(CC(O)CC(O)C(O)CCC(O)CC(O)CC(=O)OC(C)[C@H](C)C1O)CC(O)C2C(=O)O (stereo not given in full),inactive
19,CNC1C(O)C(O[C@H]2C(O)[C@@H](OC3OC(CN)=CCC3N)[C@H](N)C[C@@H]2N)OC[C@]1(C)O (stereo not given in full),inactive
20,COc1cc(C2c3cc4c(cc3C(O)[C@H]3COC(=O)C23)OCO4)cc(OC)c1OC (stereo not given in full),inactive
